# Measurements published in PubChem BioAssay (NCATS).
# “And” between values parts separate entries of the source, which are not always exact repeats. Identical values can stand only once. Results filed as inconclusive are left out. Entries that show only a call come without a potency. A number with no mark means an inactive call. The source made the active and inactive calls. The call rests on the fitted dose curve; in most records, active means well fitted curve in the direction sought with a large enough effect; inconclusive means small, poorly fitted or top-dose-only effect, or another doubt; inactive means no such curve, though single readings can be large; an effect the other way counts as inactive or inconclusive. Numbered stars: 1 amine (or outer) side, 2 acyl side, 3 side chain; on linkers, the order of the positions; unused ones are H or OH. Bridge positions count the residues as written; N and C are the ends. Square brackets hold non-standard residues; d marks the D form. Peptide text beside a SMILES is read from it. I, II: the chains in the order shown. Actinocin(9to1) = Cc1c2oc3c(C)ccc(C(=O)[*:1])c3nc-2c(C(=O)[*:2])c(N)c1=O; NMeV = CN[C@H](C(=O)O)C(C)C; Sar = CNCC(=O)O
# What was measured:
# [1] = system: Zika virus NS2B-NS3 protease; experiment: Primary screen GU AMC qHTS for Zika virus inhibitors (AID 1347154); further: nearly all actives have a fitted effect of over 70% in size; further: potency means the concentration at half of the fitted maximal effect
# In short: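 Fluorogenic AMC-substrate cleavage by noncovalent NS2B-NS3 protease complex (25 nM, pH 8.0 Tris buffer with Tween 20) followed for 15 minutes at room temperature (~20% conversion). Percent inhibition from ex340/em450 signal change, fitted by 4-parameter Hill equation.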
# [2] = system: Zika virus NS2B-NS3 protease (unlinked complex); experiment: Confirmatory screen GU AMC qHTS for Zika virus inhibitors (AID 1347153); further: nearly all actives have a fitted effect of over 70% in size
# In short: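 Fluorescence change (ex 340/em 450 nm) over 15 min, ~20% substrate conversion, normalized to no-inhibitor and no-enzyme controls, then Hill-fitted. Unlinked protease at 25 nM; AMC peptide 10 µM.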
# [3] = Confirmatory screen NINDS Rhodamine qHTS for Zika virus inhibitors (AID 1347161); further: nearly all actives have a fitted effect of over 60% in size; further: potency means the concentration at half of the fitted maximal effect;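 on activity change, negative = inhibition: purified Zika NS2B-NS3 protease with linked NS2B cofactor domain and Rhodamine110 peptide substrate; series mostly up to about 110 µM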
# In short: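 In 10 mM Tris-HCl pH 8.0 containing 0.01% Tween 20, linked NS2B-NS3 protease (25 nM final) is exposed to test compounds for 15 min. Cleavage of 1.5 microM Rhodamine110 substrate is tracked by fluorescence over 15 min.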
# [4] = Vero cells viability qHTS for Zika virus inhibitors (AID 1347167)
# In short: (§1)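 Luminescent ATP readout (CellTiter Glo) after 30 min at 37 degrees C gives viability; cells in DMEM + 4% FBS were treated 24 to 48 hours with compound, following overnight attachment.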
# [5] = HepG2 cells viability qHTS for Zika virus inhibitors (AID 1347168)
# In short: as §1
# [6] = Tertiary RLuc qRT-PCR qHTS assay for Zika virus inhibitors (AID 1347169); further: nearly all actives have a fitted effect of over 55% in size; further: potency means the concentration at half of the fitted maximal effect; on activity change, negative = inhibition: top concentration of the series differs between compounds
# In short: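 Vero, 1,000 cells/well, o/n 37 C; cpd pinned in DMSO; ZIKV-RLuc Cambodian, MOI 1-2, 48-72 h 37 C; live-cell RLuc substrate, lum read at 1-1.5 h.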
# [7] = system: Zika virus NS2B-NS3 protease (linked construct); experiment: Confirmatory screen NINDS AMC qHTS for Zika virus inhibitors (AID 1347152); further: nearly all actives have a fitted effect of over 70% in size; further: potency means the concentration at half of the fitted maximal effect;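 on activity change, negative = inhibition: AMC fluorescence gain from cleaved Bz-Nle-KRR-AMC substrate over 15 min; top concentration of the series differs between compounds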
# In short: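 Enzyme (1 nM, linked construct) was preincubated with compound for 15 minutes at room temperature in 10 mM Tris-HCl pH 8.0 with 0.01% Tween 20. Bz-Nle-Lys-Arg-Arg-AMC was then added to 10 microM, and AMC fluorescence was recorded immediately and after 15 minutes.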
# [8] = Confirmatory screen GU Rhodamine qHTS for Zika virus inhibitors qHTS (AID 1347157); conditions: purified enzyme assay, Rhodamine110 substrate fluorescence, 15 min; further: potency means the concentration at half of the fitted maximal effect; nearly all actives have a fitted effect of over 70% in size
# In short: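 A qHTS format was used, with compound concentrations ranging up to 114 microM. Each compound was preincubated with 25 nM NS2B-NS3 protease, and the substrate was then added at 1.5 microM. Curves were fitted with a 4-parameter Hill model.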
# [9] = ZIKV-mCherry secondary qHTS for Zika virus inhibitors (AID 1347158); further: potency means the concentration at half of the fitted maximal effect
# In short: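 Read-out is percent infection: mCherry-positive Vero cells (nuclear-proximal intensity >450 RFU, 3 SD above negative controls) counted by high-content imaging of Hoechst-stained, PFA-fixed wells after 48-72 h with ZIKV-mCherry at MOI 1 and compound.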
# [10] = system: Zika virus NS2B-NS3 protease (linked construct); experiment: 384 well plate NINDS Rhodamine confirmatory qHTS for Zika virus inhibitors (AID 1347164);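 further: fluorescence from protease cleavage of Ac-LKRR-rhodamine 110 substrate; potency means the concentration at half of the fitted maximal effect; nearly all actives have a fitted effect of over 65% in size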
# In short: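 Enzyme (final 5/30/60 nM) + cpd (DMSO), ~15 min; add Ac-LKRR-Rd 10 microM final; 25 min RT, dark; FI ex 485/em 538; normalized to no-enzyme, no-inhibitor ctrls; aprotinin intraplate ctrl.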
# [11] = system: Zika virus NS2B-NS3 protease (unlinked complex); experiment: Primary screen GU Rhodamine qHTS for Zika virus inhibitors: Unlinked NS2B-NS3 protease assay (AID 1347159); further: nearly all actives have a fitted effect of over 60% in size
# In short: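 Enzyme 25 nM in Tris-HCl pH 8.0 + 0.01% Tween 20; compounds up to 114 microM, 15 min RT dark; + Rhod110 substrate 1.5 microM; read t0 and 15 min; delta fluorescence → % inhibition → 4-parameter Hill fit.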
# [12] = biological target: Lysine-specific demethylase 5B (Homo sapiens) (UniProt Q9UGL1); experiment: Optimization screen for KDM5B Histone Demethylases FDH coupled qHTS against the LOPAC library (AID 1347166)
# In short: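 KDM5BDeltaAP (200nM final) in 50mM HEPES pH 7.5, 0.01% Tween-20 was preincubated with compound for 10 min at room temperature. A substrate mix of 12.5uM H3K4Me3, 25uM a-ketoglutarate, ascorbate, Fe2+, NAD+ and formaldehyde dehydrogenase was then added. NADH fluorescence (340/450 nm) was read initially and after 30 min.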
# Chain of Lysine-specific demethylase 5B (Homo sapiens) (Q9UGL1 whole entry, looked up): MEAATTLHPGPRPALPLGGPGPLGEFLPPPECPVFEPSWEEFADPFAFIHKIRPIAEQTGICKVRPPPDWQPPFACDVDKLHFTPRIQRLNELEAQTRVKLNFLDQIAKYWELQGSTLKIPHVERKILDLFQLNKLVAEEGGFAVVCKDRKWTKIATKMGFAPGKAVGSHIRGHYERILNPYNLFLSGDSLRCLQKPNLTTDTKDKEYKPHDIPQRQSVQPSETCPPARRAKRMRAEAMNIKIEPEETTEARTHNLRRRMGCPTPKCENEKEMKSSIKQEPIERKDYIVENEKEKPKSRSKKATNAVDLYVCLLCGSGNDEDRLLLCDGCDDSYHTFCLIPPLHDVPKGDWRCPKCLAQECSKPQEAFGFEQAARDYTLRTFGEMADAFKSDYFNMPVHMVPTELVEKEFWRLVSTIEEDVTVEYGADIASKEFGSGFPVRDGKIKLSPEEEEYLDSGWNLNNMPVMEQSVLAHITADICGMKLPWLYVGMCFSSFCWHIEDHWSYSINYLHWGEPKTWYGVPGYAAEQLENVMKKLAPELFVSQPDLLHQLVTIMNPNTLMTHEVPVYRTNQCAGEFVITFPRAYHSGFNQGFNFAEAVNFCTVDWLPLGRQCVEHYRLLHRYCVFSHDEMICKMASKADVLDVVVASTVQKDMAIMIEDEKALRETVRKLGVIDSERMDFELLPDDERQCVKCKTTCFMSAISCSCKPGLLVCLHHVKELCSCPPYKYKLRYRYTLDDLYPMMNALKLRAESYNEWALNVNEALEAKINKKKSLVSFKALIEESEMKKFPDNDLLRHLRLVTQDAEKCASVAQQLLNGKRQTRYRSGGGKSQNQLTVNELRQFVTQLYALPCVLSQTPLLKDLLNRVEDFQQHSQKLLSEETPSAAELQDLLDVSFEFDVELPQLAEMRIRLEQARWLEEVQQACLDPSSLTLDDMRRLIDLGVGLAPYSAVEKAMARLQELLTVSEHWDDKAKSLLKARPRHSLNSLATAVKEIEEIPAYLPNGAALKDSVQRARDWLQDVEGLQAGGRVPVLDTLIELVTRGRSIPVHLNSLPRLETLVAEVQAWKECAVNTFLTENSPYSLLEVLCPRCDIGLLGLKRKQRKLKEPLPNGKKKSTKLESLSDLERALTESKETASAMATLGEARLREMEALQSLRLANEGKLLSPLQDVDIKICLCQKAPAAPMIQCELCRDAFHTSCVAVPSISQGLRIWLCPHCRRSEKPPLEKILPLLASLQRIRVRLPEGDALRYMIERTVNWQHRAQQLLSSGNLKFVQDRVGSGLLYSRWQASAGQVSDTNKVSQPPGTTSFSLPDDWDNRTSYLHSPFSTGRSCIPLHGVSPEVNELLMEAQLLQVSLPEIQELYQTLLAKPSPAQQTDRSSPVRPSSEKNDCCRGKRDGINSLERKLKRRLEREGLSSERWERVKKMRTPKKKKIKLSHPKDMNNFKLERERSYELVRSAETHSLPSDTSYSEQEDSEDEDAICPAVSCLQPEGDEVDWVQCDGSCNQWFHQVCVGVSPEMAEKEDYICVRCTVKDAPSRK
smiles,measurement,setting,value
CC(C)N=C(N)/N=C(\N)Nc1ccc(Cl)cc1,Potency,[1],inactive
CCN1CCC[C@H]1CNC(=O)c1c(OC)ccc(Br)c1OC,Potency,[1],inactive
NCCCC[C@H](N[C@@H](CCc1ccccc1)C(=O)O)C(=O)N1CCC[C@H]1C(=O)O,Potency,[1],inactive
NC[C@H]1O[C@H](O[C@H]2[C@H](O)[C@@H](O[C@H]3O[C@H](CO)[C@@H](O)[C@H](N)[C@H]3O)[C@H](N)C[C@@H]2N)[C@H](N)[C@@H](O)[C@@H]1O,Potency,[1],inactive
CCC(=O)c1c(O)cc(O)cc1O,Potency,[1],inactive
C[C@H]1C[C@H]2[C@@H]3CCC4=CC(=O)C=C[C@]4(C)[C@@]3(Cl)[C@@H](O)C[C@]2(C)[C@@]1(O)C(=O)CO,Potency,[1],inactive
Nc1nc2ncc(CNc3ccc(C(=O)N[C@@H](CCC(=O)O)C(=O)O)cc3)nc2c(=O)[nH]1,Potency,[2],inactive
same,Potency,[1],18.1 µM (active)
same,Potency,[3],55.3 µM (active)
same,Potency,[4],inactive
same,Potency,[5],inactive
same,Potency,[6],inactive
CC(=O)OCC(=O)[C@@]12N=C(C)O[C@@H]1C[C@H]1[C@@H]3CCC4=CC(=O)C=C[C@]4(C)[C@H]3[C@@H](O)C[C@@]12C,Potency,[1],inactive
CCOC(=O)n1ccn(C)c1=S,Potency,[1],inactive
CCCCN1CCCC1C(=O)Nc1c(C)cc(C)cc1C (stereo unspecified),Potency,[1],inactive
Cc1onc(-c2c(Cl)cccc2Cl)c1C(=O)N[C@@H]1C(=O)N2[C@@H]1SC(C)(C)[C@@H]2C(=O)O,Potency,[1],inactive
Cc1c(N(C)CS(=O)(=O)O)c(=O)n(-c2ccccc2)n1C,Potency,[1],inactive
CC(C)C[C@H]1C(=O)N2CCC[C@H]2[C@]2(O)O[C@](NC(=O)[C@@H]3C=C4c5cccc6[nH]c(Br)c(c56)C[C@H]4N(C)C3)(C(C)C)C(=O)N12,Potency,[7],inactive
same,Potency,[2],inactive
same,Potency,[3],inactive
same,Potency,[4],inactive
same,Potency,[5],inactive
CC(C)(Oc1ccc(Cl)cc1)C(=O)O,Potency,[1],inactive
O=C1OCCN1/N=C/c1ccc([N+](=O)[O-])o1,Potency,[1],inactive
CC(=O)Nc1c(I)cc(I)c(C(=O)O)c1I,Potency,[1],inactive
CN=C(NC#N)NCCSCc1csc(N=C(N)N)n1,Potency,[1],inactive
C[C@@H]1C[C@H]2[C@@H]3C[C@H](F)C4=CC(=O)C(Cl)=C[C@]4(C)[C@@]3(F)[C@@H](O)C[C@]2(C)[C@@]1(O)C(=O)CO,Potency,[1],inactive
NC[C@H]1O[C@H](O[C@H]2[C@H](O[C@@H]3O[C@H](CO)[C@@H](O)[C@H]3O)C(O)[C@H](N)C[C@@H]2N)[C@H](N)[C@@H](O)[C@@H]1O (stereo partly specified),"activity change, negative = inhibition",[1],-1.02% [at 6.83 µM]
"Cc1c2oc3c(C)ccc(C(=O)N[C@@H]4C(=O)N[C@H](C(C)C)C(=O)N5CCC[C@H]5C(=O)N(C)CC(=O)N(C)[C@@H](C(C)C)C(=O)O[C@@H]4C)c3nc-2c(C(=O)N[C@@H]2C(=O)N[C@H](C(C)C)C(=O)N3CCC[C@H]3C(=O)N(C)CC(=O)N(C)[C@@H](C(C)C)C(=O)O[C@@H]2C)c(N)c1=O (I: T[dV]P[Sar][NMeV] / II: T[dV]P[Sar][NMeV]; ester I:1-I:C, II:1-II:C; linker I:N-II:N via Actinocin(9to1))",Potency,[7],inactive
same,Potency,[2],inactive
same,Potency,[1],inactive
same,Potency,[3],inactive
same,Potency,[4],inactive
same,Potency,[5],inactive
same,Potency,[6],0.165 µM (active)
NC(=O)c1cc[n+](CC2=C(C(=O)[O-])N3C(=O)[C@@H](NC(=O)Cc4cccs4)[C@H]3SC2)cc1,Potency,[1],inactive
CCOC(=O)[C@H](CCc1ccccc1)N[C@@H](C)C(=O)N1Cc2ccccc2C[C@H]1C(=O)O,Potency,[1],inactive
O=c1c(-c2ccccc2)c1-c1ccccc1,Potency,[1],inactive
COc1cc(N)c(Cl)cc1C(=O)NC1CCN(CCCOc2ccc(F)cc2)CC1OC (stereo unspecified),Potency,[1],inactive
CC(=O)N/N=C/c1ccc([N+](=O)[O-])o1,Potency,[1],inactive
COCc1c(C(C)C)nc(C(C)C)c(/C=C/[C@@H](O)C[C@@H](O)CC(=O)O)c1-c1ccc(F)cc1,Potency,[1],inactive
COc1cc2c(cc1OC)C(C(C(=O)N(CCc1ccc(OC)c(OC)c1OC)CCc1ccc(OC)c(OC)c1OC)c1ccccc1)=NCC2 (stereo unspecified),Potency,[1],inactive
N[C@H](Cc1c[nH]c2ccccc12)C(=O)O,Potency,[1],inactive
CN1CCC(=C2c3ccccc3Sc3ccccc32)CC1,Potency,[1],inactive
NC(CS)C(=O)O (stereo unspecified),Potency,[1],inactive
C[C@]12CCC(=O)C=C1[C@@H]1C[C@@H]1[C@H]1[C@@H]3[C@@H]4C[C@@H]4[C@@]4(CCC(=O)O4)[C@@]3(C)CC[C@@H]12,Potency,[1],inactive
C=C(CC)C(=O)c1ccc(OCC(=O)O)c(Cl)c1Cl,Potency,[1],inactive
OC(CCN1CCCCC1)(c1ccccc1)c1ccccc1,Potency,[1],inactive
CC/C(=C(/CC)c1ccc(O)cc1)c1ccc(O)cc1,Potency,[1],inactive
O=C(Nc1ccc(Oc2ccc(Cl)cc2)c(Cl)c1)c1cc(I)cc(I)c1O,Potency,[7],13.6 µM (active)
same,Potency,[2],21.5 µM (active)
same,Potency,[1],14.1 µM (active)
same,Potency,[8],6.31 µM (active)
same,Potency,[9],11.2 µM (active)
same,Potency,[3],20 µM (active) and 3.93 µM (active)
same,Potency,[10],20 µM (active)
same,Potency,[5],inactive
same,Potency,[6],26.2 µM (active)
CCCCOc1ccc(C(=O)CCN2CCCCC2)cc1,Potency,[1],inactive
C[C@H](O)C(=O)Nc1c(I)c(C(=O)NC(CO)CO)c(I)c(C(=O)NC(CO)CO)c1I,Potency,[1],inactive
CN(C(=O)CN(CCO)CC(=O)N(C)C(C)(C)Cc1ccccc1)C(C)(C)Cc1ccccc1,Potency,[1],inactive
CC(C)COC(=O)c1ccc(N)cc1,Potency,[1],inactive
CCCCS(=O)(=O)N[C@@H](Cc1ccc(OCCCCC2CCNCC2)cc1)C(=O)O,Potency,[1],inactive
same,outcome,[11],inactive
COC(=O)C1=C(C)NC(C)=C(C(=O)O[C@@H]2CCCN(Cc3ccccc3)C2)[C@@H]1c1cccc([N+](=O)[O-])c1,Potency,[1],inactive
same,outcome,[11],inactive
CCCC1O[C@@H]2C[C@H]3[C@@H]4CCC5=CC(=O)C=C[C@]5(C)[C@H]4[C@@H](O)C[C@]3(C)[C@]2(C(=O)CO)O1 (stereo partly specified),outcome,[12],inactive
CC[C@H](C)C(=O)O[C@H]1CCC=C2C=C[C@H](C)[C@H](CC[C@@H]3C[C@@H](O)CC(=O)O3)[C@H]21,outcome,[12],inactive
COC(=O)[C@H]1[C@H]2C[C@H]3c4[nH]c5ccccc5c4CCN3C[C@H]2CC[C@@H]1O,outcome,[12],inactive
C1CCc2nnnn2CC1,Potency,[1],inactive
same,outcome,[12],inactive
